Here are results for 102 compounds from PubChem BioAssay AID1259343 (VanderVen Lab, College of Veterinary Medicine, Cornell …, 2017).

SMILES strings stand for the structures. Hit rate of the full screen: of about 6,200 compounds, about 2,900 (47%) were called active. The set was probably picked from earlier hits. Some of the results follow. Values without a mark were called inactive. No stated cut-off is given here; in the data, active means inhibition above about 50%; inactive means the rest.

The nature of this assay: Mycobacterium tuberculosis growth inhibition, primary screen (AID 1259343). Particulars: inhibition: at 10 µM, stronger effect = higher value; outcome: 10 uM.
For the compound `CCc1cc2c(SCC(=O)C(C)(C)C)ncnc2s1`, the inhibition is -53%. As for `COc1ccc(NC(=O)CCc2ccccc2C#N)cc1`, the inhibition is 27.5%. Take `COc1ccc(N=Cc2c(NCCO)nc3c(C)cccn3c2=O)cc1`: the inhibition is 75.7% (active). Consider `Cc1cc(NC(=O)Cc2cc(-c3ccc4c(c3)CC(C)O4)on2)no1` (configuration not stated), for which the inhibition was 34.1%. Under `Cc1cccc(-c2ccc(NC(=O)C3CCN(C(=O)CCc4ccncc4)CC3)cc2)c1` stands 85% (active); under `Cc1cc(=O)[nH]c(-n2nc(-c3cccs3)cc2NC(=O)c2ccco2)n1`, 99.9% (active).

For the compound `COc1ccc(-c2cc(N)ccc2OC(F)F)cc1`, the inhibition was 34.9%.

As for `Cc1sc2nc(-c3ccco3)oc(=O)c2c1C`, the inhibition was -5.77%.

Consider `CC(C)(C)c1cc(/C=C(\C#N)C(N)=S)cc(C(C)(C)C)c1O`, for which the inhibition was 102% (active). Under `CCSc1nnc2c(n1)OC(c1ccc(OCc3ccccc3)cc1)Nc1ccccc1-2` (configuration not stated) stands 83% (active); under `CCCCCOc1ccc(C(=O)N2CCC(O)(c3ccccc3)CC2)cc1OCCCCC`, 35.2%. As for `COc1ccc(F)cc1CN1CCN(c2ncnc3sc4c(c23)CCCC4)CC1`, the inhibition is 60% (active). Take `O=c1[nH]c(=S)[nH]c(O)c1N=Nc1ccc2c(c1)OCCO2`: the inhibition was 38.2%. On to `O=C(NN=C1C(=O)c2cccc3cccc1c23)NC1CCCCC1`, for which the inhibition was -1.18%. `CN(C)C(=O)On1nnc2ccccc21`: the inhibition is 26.9%. On to `CC(=NNC(N)=S)C(C)=NNC(N)=S`, for which the inhibition is 54.6% (active). As for `CCNC(=O)NC(=O)CSc1nnc(Nc2ccc(C(C)C)cc2)s1`, the inhibition was 85% (active). With `Nc1cc([N+](=O)[O-])ccc1NS(=O)(=O)c1ccc(Cl)cc1`, the inhibition is -52.1%. On to `C(=Nn1c(-c2ccccc2)csc1=NCc1ccccc1)c1cccnc1`, for which the inhibition was 28.2%. Under `Cc1c(-c2ccccc2)sc2ncn(CC(=O)N3CCCCC3C)c(=O)c12` (configuration not stated) stands 48.6%; under `O=C1CCCCC1Sc1nn(-c2ccc(F)cc2)c(=S)s1` (configuration not stated), 70.1% (active); under `O=c1[nH]c(=S)[nH]c(O)c1N=Nc1ccc(SC(F)F)cc1`, 99.5% (active).

Consider `CC(C)c1ccccc1OCCOc1cccc2cccnc12`, for which the inhibition was 61.7% (active). As for `CCOc1cccc(-c2cnc(NC(C)=O)cn2)c1`, the figure is 23.7%; as for `Cc1oc(-c2ccccc2)nc1C(=O)NCC1CCCCC1`, 16.3%; as for `CCn1c(O)c(C(C)=Nc2ccnn2C2CCCCC2)c(=O)n(CC)c1=S`, 100% (active). For the compound `CC1CCc2onc(C(=O)Nc3nc4ccccc4n3C)c2C1` (configuration not stated), the inhibition is 7%. As to `CCCCc1ccc(-c2csc(NC(=O)OC)c2C(N)=O)cc1`, the inhibition was 2.76%. For the compound `O=C(C=Cc1ccc(F)cc1)NCc1ccco1`, the inhibition was 29.9%. Under `COc1cccc(OCc2nc(-c3ccc(Br)o3)no2)c1` stands 93.8% (active). Regarding `CCNC(=O)c1ccccc1OCc1cccc(Br)c1`, the inhibition was 19.8%. Under `CCCc1cc(=O)[nH]c(-n2nc(C)cc2NC(=O)C(C)(C)CCl)n1` stands 102% (active). Turning to `CC(C)n1ncc2cc(N)cnc21`, the inhibition was 83.8% (active).

For the compound `CN(C)C(=O)c1ccc(-c2cnc3c(c2)CCN3CCCc2ccccc2)cc1`, the inhibition was 33.1%. As for `CNC(=O)COc1ccc(-c2ccccc2Cl)cc1`, the figure is 72.2% (active); as for `CC1CCN(c2ncnc3c2cnn3Cc2ccc(Cl)cc2)CC1`, 62.6% (active). `OCCC#Cc1ccc(CN2CCCC(Nc3ccccc3)C2)cc1` (configuration not stated): the inhibition was 70.9% (active).

Regarding `CCCn1cc(NC(=O)c2cc(-c3ccccc3)on2)cn1`, the inhibition is 85.3% (active). Consider `COc1c(Cl)cc(NC(=O)C2CC(=O)N(C)C2)cc1Cl` (configuration not stated), for which the inhibition was 43.6%.

On to `CCCCCNc1ncnc2sc3c(c12)CCCC3`, for which the inhibition is -24.3%. With `CCCNC(=O)c1ccc(Oc2ccc(F)cc2)cc1`, the inhibition was 90.3% (active). `Cc1[nH]c(=S)sc1CC(=O)Nc1cccc(OCc2ccc(F)cc2)c1`: the inhibition is 38.9%.

Take `COc1ccc2cc(CN(C)C(=O)CCl)ccc2c1`: the inhibition result is “inactive”. With `Cc1ccc(C(=O)O)cc1OCc1csc(Br)c1`, the inhibition was 7.03%. `Clc1cccc(CSc2ncnc3c2nnn3Cc2ccccc2)c1`: the inhibition is -28%. Under `COc1cccc(CN2CCC(C(=O)Nc3ccc(Oc4ccccc4F)cc3)CC2)c1` stands 62.3% (active); under `O=C(O)c1cc2cc(Cl)ccc2[nH]1`, 56.1% (active). As to `Clc1ccc(OCCN2CCc3ccccc3C2)cc1`, the inhibition is 87.5% (active). Regarding `O=C(Nc1ncc(Cc2ccc(Cl)cc2)s1)c1cccs1`, the inhibition was 53.4% (active). Consider `Cc1cc(OCC2CN(C(=O)COc3ccccc3C)CCO2)ccc1Cl` (configuration not stated), for which the inhibition was 50.9% (active).

For `COc1ccc(C(N)c2csc(Nc3nncc4ccccc34)n2)cc1` (configuration not stated), the inhibition was 57.6% (active).

For the compound `CNC(=O)c1ccc(CN(C)c2ccc(C(F)(F)F)cn2)cc1`, the inhibition was 56.7% (active). For `COc1ccc(-c2nnc(CSC(=S)N3CCCC3)o2)cc1`, the inhibition was 84.2% (active). With `c1ccc(Cn2cc(CN3CCN(c4ncccn4)CC3)c(-c3cc4ccccc4o3)n2)cc1`, the inhibition entry was “inactive”. In the case of `CC(=NNC(N)=S)C1=CC(C)(C)CCC1`, the inhibition was 90.9% (active).

As for `Cc1cc(Nc2cccc(=O)[nH]2)n(-c2ccc(Cl)c(Cl)c2)n1`, the inhibition is 49.9%. As to `CCOc1cccc(OCCCOc2ccc([N+](=O)[O-])cc2)c1`, the inhibition was 86% (active). As to `C1=CCC(c2nc(Cc3cccnc3)no2)CC1` (configuration not stated), the inhibition was -4.1%.

With `Cc1ccc(-c2noc(CSc3ncccn3)n2)cc1`, the inhibition was 42.6%.

In the case of `Cc1ccccc1Cn1nc(-c2ccccc2)ccc1=O`, the inhibition was -7.28%. As for `Brc1c(-c2ccccc2)nc2ccccn12`, the figure is 40%. Turning to `C=C1/C(=N\OC(=O)Nc2ccc(C)cc2)CC2CC1C2(C)C` (configuration not stated), the inhibition is 86.8% (active). For `O=C(CCSc1ccc(C(F)(F)F)cn1)Nc1c(Cl)cccc1Cl`, the inhibition is 20.9%. In the case of `Fc1ccccc1Cc1noc(CN2CCCN(Cc3ccccc3F)CC2)n1`, the inhibition is 34%.

As for `N#Cc1c(F)cccc1NCCNc1nc2ccccc2o1`, the inhibition was -5.14%.

As for `COc1ccc(OCCNc2ccccc2-c2nn[nH]n2)cc1`, the inhibition was 22.1%.

For the compound `Cc1cccc(C(=O)Nc2cc(-c3cccs3)nn2-c2nc(C(C)C)cc(=O)[nH]2)c1`, the inhibition is -9.66%. With `NC(=O)c1cc(Cl)ccc1OCc1ccccc1Br`, the inhibition was 1.54%. As for `O=C(Nc1ccc(SC(F)F)cc1)c1ccc(-n2cncn2)cc1`, the inhibition is 52.4% (active). Under `O=C(NS(=O)(=O)Cc1ccccc1)c1sccc1C1CC1` stands 10.6%.

Regarding `Cc1cnc(C(=O)NC(C)c2ccccc2OC(C)C)cn1` (configuration not stated), the inhibition was -5.8%.

Take `O=C(NN=Cc1ccco1)c1cc(Br)ccc1O`: the inhibition was 98.8% (active).

In the case of `CC(C)(C)C(=O)Nc1nnc(-c2ccc3c(c2)CCCC3)o1`, the inhibition was 92.3% (active). Under `Cc1ccc(-c2csc(SCC(=O)NC(C)(C#N)C3CC3)n2)cc1` (configuration not stated) stands 0.22%; under `CCOC(=O)NC(O)C(F)(F)C(F)(F)C(F)(F)C(F)(F)C(F)(F)C(F)F` (configuration not stated), 27.7%. `O=C(NC1=NCCS1)c1sc2cc(F)ccc2c1Cl`: the inhibition is 5.48%. Turning to `CCN(CC)c1nc2sc(C(=O)NC3(C)CCCC3)cc2s1`, the inhibition was 32.9%. As to `Cc1cnc(NC(=O)c2cccc(OC(F)F)c2)s1`, the inhibition is -11.7%. In the case of `CN(CC(O)COCc1ccc2c(c1)OCO2)c1ncc(C(F)(F)F)cc1Cl` (configuration not stated), the inhibition is 78% (active). Take `O=C(NC1CCCCC1)c1cnccn1`: the inhibition was 47.9%.

In the case of `CCC(C)N=Cc1c(NCc2ccco2)nc2c(C)cccn2c1=O` (configuration not stated), the inhibition was 4.74%. As to `Cc1cc(C)c(C)c(S(=O)(=O)Nc2ccc(F)cc2)c1C`, the inhibition is 31.6%. For `O=C1COc2ccc(C3=NNC(=Nc4ccccc4Cl)SC3)cc2N1`, the inhibition is 11.7%.

Take `COc1ccc(C(=O)C=Cc2ccc(Br)cc2F)c(OC)c1`: the inhibition was -5.68%. Turning to `CC(NC(=O)CCl)c1cc2ccccc2o1` (configuration not stated), the inhibition is 58.8% (active).

For `O=C(O)c1cn(Cc2ccc(F)cc2)nc1OCc1ccc(F)cc1`, the inhibition was 47.5%.

`Cc1cc(NC(=O)c2ccc(-c3ccccc3)cc2)n(-c2nc(C)c(C)c(=O)[nH]2)n1`: the inhibition is 100% (active). On to `Nc1ccc(C(=O)Oc2ccccc2)c(O)c1`, for which the inhibition was 98.9% (active). In the case of `COc1ccc(C(=O)N2CCOC(CCc3ccccc3)C2)cc1F` (configuration not stated), the inhibition was 57.4% (active).

As for `Cc1ccc(OCc2cc(C(=O)N(C)CC3Cc4ccccc4O3)no2)cn1` (configuration not stated), the inhibition entry was “inactive”. As for `N[C@H](C(=O)O)[C@@H]1CC(Cl)=NO1`, the figure is 91.8% (active); as for `Fc1ccc(/C=C/c2nnc(-c3ccccc3Cl)o2)cc1`, 42.9%. As for `Fc1ccc(-c2c[nH]c(=S)[nH]2)cc1`, the inhibition is 90.2% (active). As for `Cn1c(=O)oc2cc(NC(=O)C3CCCC(C(F)(F)F)C3)ccc21` (configuration not stated), the figure is -34.1%. Under `Cc1cc(NC(=O)c2ccco2)n(-c2nc3c(c(=O)[nH]2)CCC3)n1` stands 101% (active); under `CC(NC(=O)CCC1CCCO1)c1ccc(Cl)s1` (configuration not stated), 21.7%. Regarding `c1coc(-c2nnc(SCc3nnc(-c4cccs4)o3)o2)c1`, the inhibition is -25.9%. In the case of `CC1=NN(c2ccc(Cl)cc2)C(=O)C12Cc1ccccc1N1CCCCC12` (configuration not stated), the inhibition was 19.5%. Consider `COc1cccc(-c2ccnc3[nH]n(-c4ccccc4)c(=O)c23)c1`, for which the inhibition was 46.4%. `CN(Cc1ccc(F)cc1)C(=O)NCc1ccc2c(c1)OCO2`: the inhibition was 67.4% (active).

For the compound `Cc1cc(OCCN2CCN(Cc3ccccc3)CC2)ccc1I`, the inhibition is 88.7% (active).

Take `COc1ccc(CC2CCN(S(=O)(=O)c3ccc(C#N)cc3)CC2)cc1`: the inhibition is 52.4% (active).

As usually defined, the inhibition is the change of the read-out against control, counted positive when it falls.
